# Test results taken from PubChem BioAssay (EPA / NIEHS).
# Records with an inconclusive call do not appear. A structure can be active in one record and inactive in another. Activity calls are given as the source filed them. Rule for the calls: active = hit-call score of the fitted dose curve at least 0.9, where 1 is the maximum; inconclusive = response in the unintended direction; inactive = score below 0.9.
# Molecular target: rat Neurotensin Receptor (NTS), Ntsr1 (gene 366274) (UniProt P20789)
# Experiment: NVS_GPCR_rNTS: NovaScreen (NVS) G Protein-Coupled Receptor Assay for rat Neurotensin Receptor (NTS) (AID 2283308)
# Summary of the method: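 Single-point duplicates at 25 uM, then concentration series to 50 uM max for hits, measured radioligand displacement on rat forebrain membrane preparations. Bound label counted by filtration scintillation at 1 h; signal loss relative to DMSO fitted.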
# rat Neurotensin Receptor (NTS), Ntsr1 (gene 366274), sequence (P20789 whole entry, looked up): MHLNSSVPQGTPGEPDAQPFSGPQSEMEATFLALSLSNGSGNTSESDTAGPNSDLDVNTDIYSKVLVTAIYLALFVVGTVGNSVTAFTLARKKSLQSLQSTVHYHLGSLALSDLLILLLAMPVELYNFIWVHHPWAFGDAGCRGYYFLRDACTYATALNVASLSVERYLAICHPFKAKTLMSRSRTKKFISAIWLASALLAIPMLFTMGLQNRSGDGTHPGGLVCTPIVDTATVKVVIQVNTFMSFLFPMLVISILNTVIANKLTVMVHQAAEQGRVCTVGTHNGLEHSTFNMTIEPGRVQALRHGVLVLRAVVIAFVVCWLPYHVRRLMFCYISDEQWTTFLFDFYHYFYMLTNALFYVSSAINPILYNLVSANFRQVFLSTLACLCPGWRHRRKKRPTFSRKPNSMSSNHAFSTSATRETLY
row,SMILES,outcome
1,COc1nc(C)nc(NC(=O)NS(=O)(=O)c2ccccc2Cl)n1,inactive
2,CCNc1nc(Cl)nc(NC(C)C)n1,inactive
3,COC(=O)C(C)Oc1ccc(Oc2ccc(Cl)cc2Cl)cc1 (stereo unspecified),inactive
4,CNC(=S)S,inactive
5,Cc1c(F)c(F)c(COC(=O)C2C(/C=C(\Cl)C(F)(F)F)C2(C)C)c(F)c1F (stereo unspecified),inactive

# Molecular target: rat Neurokinin-1 Receptor (NK1), Tacr1 (gene 24807) (UniProt P14600)
# Experiment: NVS_GPCR_rNK1: NovaScreen (NVS) G Protein-Coupled Receptor Assay for rat Neurokinin-1 Receptor (NK1) (AID 2283309)
# Summary of the method: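 Competitive radioligand binding to NK1 in rat submaxillary membranes, 1 h incubation, filtration and scintillation read-out. Compounds first screened at 25 uM in duplicate, then concentration-response for actives; signal loss relative to DMSO.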
# rat Neurokinin-1 Receptor (NK1), Tacr1 (gene 24807), sequence (P14600 whole entry, looked up): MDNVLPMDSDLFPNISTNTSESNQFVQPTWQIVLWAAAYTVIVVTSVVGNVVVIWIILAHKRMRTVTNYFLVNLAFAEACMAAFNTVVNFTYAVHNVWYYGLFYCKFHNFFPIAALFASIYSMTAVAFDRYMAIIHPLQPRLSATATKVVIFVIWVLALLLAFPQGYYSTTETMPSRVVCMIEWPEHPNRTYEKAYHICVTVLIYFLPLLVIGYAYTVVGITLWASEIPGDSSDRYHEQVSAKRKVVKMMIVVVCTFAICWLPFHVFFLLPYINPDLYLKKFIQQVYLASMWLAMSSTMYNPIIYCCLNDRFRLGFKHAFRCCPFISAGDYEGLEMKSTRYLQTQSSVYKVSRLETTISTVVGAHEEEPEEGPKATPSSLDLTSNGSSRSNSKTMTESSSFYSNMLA
SMILES,outcome,AC50
COC(=O)C(C)Oc1ccc(Oc2ccc(Cl)cc2Cl)cc1 (stereo unspecified),inactive,–
C=CCC1=C(C)[C@@H](OC(=O)[C@@H]2[C@@H](C=C(C)C)C2(C)C)CC1=O,–,39.1 µM (active)
CC1COC(Cn2cncn2)(c2ccc(Oc3ccc(Cl)cc3)cc2Cl)O1 (stereo unspecified),inactive,–
COc1ccc(C(c2ccc(OC)cc2)C(Cl)(Cl)Cl)cc1,inactive,–
CO/C=C(/C(=O)OC)c1ccccc1Oc1cc(Oc2ccccc2C#N)ncn1,inactive,–
COc1nc(C)nc(NC(=O)NS(=O)(=O)c2ccccc2CCC(F)(F)F)n1,inactive,–

# Molecular target: rat Neurokinin-3 Receptor (NK3), Tacr3 (gene 24808) (UniProt P16177)
# Experiment: NVS_GPCR_rNK3: NovaScreen (NVS) G Protein-Coupled Receptor Assay for rat Neurokinin-3 Receptor (NK3) (AID 2283310)
# Summary of the method: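 Filter-based radioligand displacement on rat cortex membrane preparations, read by scintillation 2 h post-dose. Chemicals first tested in duplicate at 25 uM; actives followed up in concentration series with a 50 uM maximum.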
# rat Neurokinin-3 Receptor (NK3), Tacr3 (gene 24808), sequence (P16177 whole entry, looked up): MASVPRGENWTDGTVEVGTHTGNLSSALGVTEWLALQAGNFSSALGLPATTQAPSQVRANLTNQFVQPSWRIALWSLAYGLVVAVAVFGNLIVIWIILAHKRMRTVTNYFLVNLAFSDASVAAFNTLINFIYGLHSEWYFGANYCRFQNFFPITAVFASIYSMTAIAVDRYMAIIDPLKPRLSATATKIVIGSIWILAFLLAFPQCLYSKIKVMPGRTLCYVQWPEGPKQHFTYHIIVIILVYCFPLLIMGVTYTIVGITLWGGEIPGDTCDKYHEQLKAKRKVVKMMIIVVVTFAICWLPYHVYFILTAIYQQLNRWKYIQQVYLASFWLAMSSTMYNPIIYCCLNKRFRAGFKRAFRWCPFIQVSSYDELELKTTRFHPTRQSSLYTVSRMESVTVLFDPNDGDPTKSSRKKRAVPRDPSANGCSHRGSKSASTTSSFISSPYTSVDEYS
SMILES,AC50,outcome
CS/C(C)=N/OC(=O)N(C)SN(C)C(=O)O/N=C(\C)SC,2.97 µM (active),–
CNC(=S)S,–,inactive
C=CCC1=C(C)C(OC(=O)C2C(C=C(C)C)C2(C)C)CC1=O (stereo unspecified),–,inactive

# Molecular target: rat Opioid Receptor, Non-selective Sodium (Na+) Binding, Oprm1 (gene 25601) (UniProt P33535)
# Experiment: NVS_GPCR_rOpiate_NonSelectiveNa: NovaScreen (NVS) G Protein-Coupled Receptor Assay for rat Opioid Receptor, Non-selective Sodium (Na+) Binding (AID 2283311)
# Summary of the method: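 Filtration radioligand binding on rat forebrain membrane preparations, read 1.5 h after dosing. Single-concentration 25 µM primary screen in duplicate, followed by singleton concentration series to 50 µM max for actives; DMSO baseline.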
# rat Opioid Receptor, Non-selective Sodium (Na+) Binding, Oprm1 (gene 25601), sequence (P33535 whole entry, looked up): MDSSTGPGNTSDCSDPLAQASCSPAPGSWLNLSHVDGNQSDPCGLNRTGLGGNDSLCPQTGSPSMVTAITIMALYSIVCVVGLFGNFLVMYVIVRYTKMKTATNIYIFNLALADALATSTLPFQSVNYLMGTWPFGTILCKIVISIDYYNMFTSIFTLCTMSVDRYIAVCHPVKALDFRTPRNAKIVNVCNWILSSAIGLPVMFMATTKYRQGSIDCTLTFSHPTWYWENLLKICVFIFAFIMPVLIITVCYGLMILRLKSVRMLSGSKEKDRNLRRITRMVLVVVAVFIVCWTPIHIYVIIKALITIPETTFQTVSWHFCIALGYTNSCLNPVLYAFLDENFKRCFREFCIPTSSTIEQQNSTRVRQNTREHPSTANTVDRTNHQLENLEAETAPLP
SMILES,AC50,outcome
CO/C=C(/C(=O)OC)c1ccccc1Oc1cc(Oc2ccccc2C#N)ncn1,12.6 µM (active),inactive
CCCC1COC(Cn2cncn2)(c2ccc(Cl)cc2Cl)O1 (stereo unspecified),25 µM (active),–
COP(=S)(OC)Oc1nc(Cl)c(Cl)cc1Cl,–,inactive
COC(=O)C=C(C)OP(=O)(OC)OC,–,inactive
COc1nc(C)nc(NC(=O)NS(=O)(=O)c2ccccc2CCC(F)(F)F)n1,–,inactive

# Molecular target: rat Somatostatin Receptor (SST), Sstr1 (gene 25033) (UniProt P28646)
# Experiment: NVS_GPCR_rSST: NovaScreen (NVS) G Protein-Coupled Receptor Assay for rat Somatostatin Receptor (SST) (AID 2283314)
# Summary of the method: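 Single-concentration duplicate screen (25 uM), then concentration-response up to 50 uM for chemicals passing a threshold such as 30% inhibition. Membranes came from rat forebrain. Binding was measured 1 h post-dose by filter radiodetection and scintillation, relative to DMSO.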
# rat Somatostatin Receptor (SST), Sstr1 (gene 25033), sequence (P28646 whole entry, looked up): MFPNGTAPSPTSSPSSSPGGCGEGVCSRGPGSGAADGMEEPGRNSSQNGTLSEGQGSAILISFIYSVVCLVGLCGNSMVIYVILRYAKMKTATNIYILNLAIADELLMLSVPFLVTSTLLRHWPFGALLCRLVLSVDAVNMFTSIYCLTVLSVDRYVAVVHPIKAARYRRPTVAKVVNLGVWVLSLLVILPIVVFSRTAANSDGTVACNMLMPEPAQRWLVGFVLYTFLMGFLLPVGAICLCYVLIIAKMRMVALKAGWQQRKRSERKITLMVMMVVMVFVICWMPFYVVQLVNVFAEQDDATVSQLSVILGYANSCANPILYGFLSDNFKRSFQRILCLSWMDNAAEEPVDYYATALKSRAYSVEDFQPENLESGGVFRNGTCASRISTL
SMILES,outcome,AC50
CCOC(=O)CC(SP(=S)(OC)OC)C(=O)OCC (stereo unspecified),inactive,–
CS/C(C)=N/OC(=O)N(C)SN(C)C(=O)O/N=C(\C)SC,–,17.2 µM (active)
CN(C)C(=S)SSC(=S)N(C)C,inactive,–
COP(=S)(OC)Oc1nc(Cl)c(Cl)cc1Cl,inactive,–

# Molecular target: rat Neonicotinoid receptor (NNR), Chrna7 (gene 25302) (UniProt Q05941)
# Experiment: NVS_LGIC_rNNR_BungSens: NovaScreen (NVS) Ligand-Gated Ion Channel Assay for rat Neonicotinoid receptor (NNR) (AID 2283315)
# Summary of the method: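 Rat cortical membrane preparation incubated 2.5 h with tritiated or iodinated radioligand and test chemical. Bound radioactivity was filtered and counted by scintillation, and displacement was analysed against DMSO.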
# rat Neonicotinoid receptor (NNR), Chrna7 (gene 25302), sequence (Q05941 whole entry, looked up): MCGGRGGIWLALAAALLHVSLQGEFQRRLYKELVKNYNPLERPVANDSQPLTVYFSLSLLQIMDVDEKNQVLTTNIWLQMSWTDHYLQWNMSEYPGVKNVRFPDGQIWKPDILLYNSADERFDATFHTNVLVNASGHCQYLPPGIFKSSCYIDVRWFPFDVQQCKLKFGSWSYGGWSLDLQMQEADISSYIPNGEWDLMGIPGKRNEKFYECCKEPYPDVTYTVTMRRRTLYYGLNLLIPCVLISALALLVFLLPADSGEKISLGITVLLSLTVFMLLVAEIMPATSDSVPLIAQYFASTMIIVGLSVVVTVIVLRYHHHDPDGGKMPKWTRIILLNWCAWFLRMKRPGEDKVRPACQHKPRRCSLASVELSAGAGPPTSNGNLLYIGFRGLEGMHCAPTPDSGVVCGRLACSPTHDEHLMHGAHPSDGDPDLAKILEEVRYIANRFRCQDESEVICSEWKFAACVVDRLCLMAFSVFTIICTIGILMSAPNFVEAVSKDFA
SMILES,AC50,outcome
Cc1ccc(-c2c(Cl)nc(C#N)n2S(=O)(=O)N(C)C)cc1,8.72 µM (active),–
CNC(=O)ON=CC(C)(C)SC,–,inactive
CCOP(=S)(OCC)SCn1c(=O)oc2cc(Cl)ccc21,–,inactive
N#CC(CCc1ccc(Cl)cc1)(Cn1cncn1)c1ccccc1 (stereo unspecified),–,inactive

# Molecular target: rat Opioid Receptor, Non-selective Binding, Oprm1 (gene 25601) (UniProt P33535)
# Experiment: NVS_GPCR_rOpiate_NonSelective: NovaScreen (NVS) G Protein-Coupled Receptor Assay for rat Opioid Receptor, Non-selective Binding (AID 2283318)
# Protocol: NVS_GPCR_rOpiate_NonSelective is a biochemical, single-readout assay that uses extracted gene-proteins from Rat forebrain membranes in a tissue-based cell-free assay. Measurements were taken 1.5 hours after chemical dosing in a 48-well plate.NVS_GPCR_rOpiate_NonSelective is one of one assay component(s) measured or calculated from the NVS_GPCR_rOpiate_NonSelective assay. It is designed to make measurements of radioligand binding, a form of binding reporter, as detected with scintillation counting signals by Filter-based radiodetection technology.Data from the assay component NVS_GPCR_rOpiate_NonSelective was analyzed into 1 assay endpoint. This assay endpoint, NVS_GPCR_rOpiate_NonSelective, was analyzed in the positive analysis fitting direction relative to DMSO as the negative control and baseline of activity. Using a type of binding reporter, loss-of-signal activity can be used to understand changes in the binding as they relate to the gene Oprm1. Furthermore, this assay endpoint can be referred to as a primary readout, because the performed assay has only produced 1 assay endpoint. To generalize the intended target to other relatable targets, this assay endpoint is annotated to the gpcr intended target family, where the subfamily is rhodopsin-like receptor.
# Binding assays used specific radioligands (tritiated, iodinated) with non-radioactive competitive displacement ligands in agonist or antagonist protocols (as indicated) and various reference compounds and inhibitors to titrate specific binding to receptors and transporters. Most enzyme assays (CYPs, kinases, phosphatases, proteases, HDACs) used recombinant protein and specific substrates (fluorescence mostly, some colorimetric and radioactive) and inhibitors, followed by a biochemical separation of substrate and product. All assays for the biochemical HTS were initially run in duplicate at a single concentration (10 uM for CYP450 assays and 25 uM for all others). […] Each assay was run with positive and negative controls, and concurrent controls on every plate. The follow-up (secondary) screen tested active chemical-pairs in concentration series, as well as a few additional assays not tested in the primary screen, some selected negative inactives, and several cases re-run in the concentration series for confirmatory purposes.
# rat Opioid Receptor, Non-selective Binding, Oprm1 (gene 25601), sequence (P33535 whole entry, looked up): as the sequence (P33535 whole entry, looked up) above
SMILES,outcome,AC50
COc1ccc(C(c2ccc(OC)cc2)C(Cl)(Cl)Cl)cc1,inactive,–
O=C(Nc1ccccc1)Nc1ccnc(Cl)c1,–,32.3 µM (active)
CS/C(C)=N/OC(=O)N(C)SN(C)C(=O)O/N=C(\C)SC,inactive,–
CO/C=C(/C(=O)OC)c1ccccc1Oc1cc(Oc2ccccc2C#N)ncn1,inactive,6.66 µM (active)
CCCC1COC(Cn2cncn2)(c2ccc(Cl)cc2Cl)O1 (stereo unspecified),–,10.1 µM (active)
CCCCOC(=O)c1ccccc1C(=O)OCCCC,inactive,–
C#CCOS(=O)OC1CCCCC1Oc1ccc(C(C)(C)C)cc1 (stereo unspecified),inactive,–
